# Results as given in ChEMBL document CHEMBL4513216, “Probing the Open Global Health Chemical Diversity Library for Multistage-Active Starting Points for Next-Generation Antimalarials” (ACS Infect Dis, 2020).
# Out of some 69,000 compounds screened, about 8,600 (12%) showed an effect of 50% or more. This is one part of a sample in which strong results are shown more often than they occur.
# Test system: Plasmodium berghei
# Assay: Screen against P. berghei liver stage (PbLuc), transformed with Luciferase, at 10uM
# Format: functional, HepG2
# Settings: tested at 10 uM
row,Structure (SMILES),INHIBITION
1,COc1cccc2c1OCC(Cc1ccc(N)nc1C)C2 (centres undefined),6.83%
2,Nc1cc(-c2cccs2)nn(CC(=O)N2CCc3ccccc32)c1=O,72.2%
3,CNC(=O)CN1C(=O)CN(C(=O)COC)CCC(OC)c2ccccc21 (centres undefined),48.7%
4,Cc1cc(NC(=O)N2CCC[C@@H]2CO)nn1-c1ccccc1Cl,30.8%
5,COc1cccc2c1OCC(NC(=O)NCc1cccs1)C2 (centres undefined),20.5%
6,N#Cc1c(Cl)nsc1NCCN1CCOCC1,39.9%
7,COCCOCC(=O)N1CCC(O)(c2ccc3nc(C)ccc3c2)CC1,-18.5%
8,Cc1cc(=O)n2ncnc2n1CC(O)COCc1ccccc1Cl (centres undefined),55.4%
9,CCN1CCOC(CNCc2ccccc2OCc2ccncc2)C1 (centres undefined),19.5%
10,CCCn1nnnc1COC(=O)C1Cc2cc(Cl)ccc2O1 (centres undefined),43.5%
11,COc1ccc(OC)c(CNCc2ccnc(N3CCCCC3)c2)c1,10.6%
12,O=C(NCCc1nc(C2CC2)no1)[C@H]1CNC[C@H](C(=O)N2CCCC2)C1,-31.3%
13,CC(C)c1nc(C(=O)N2C[C@@H]3CC[C@H]2CN(C2CCOCC2)C3)cs1,44.8%
14,Cc1ccccc1CC(=O)N1CC[C@@](O)(CNS(C)(=O)=O)[C@H](O)C1,0.301%
15,COc1ccc(C(O)CN2CC(n3cc(C)cn3)C2)cc1 (centres undefined),57.2%
16,Cc1oc(-c2cccc(F)c2F)nc1CN(C)CCC(C)(C)O,16%
17,CSc1cccc(CN(C)C(=O)c2ccc(C3CCCNC3)cc2)c1 (centres undefined),9.56%
18,Cc1nccn1CCN(C)C(=O)C1CCN(C(=O)C2CCC2)CC1,16.9%
19,Cc1ccc(N2CC[C@@H]3[C@@H]2CCN3C(=O)Cc2ccccc2)nn1,69.3%
20,CCN(CCO)C[C@@H]1CN(C(=O)c2sc3ccccc3c2C)C[C@@H]1CO,47.6%
21,Cc1ccc(CN2CC(C(=O)Nc3ccccc3)C3(CCOCC3)C2)o1 (centres undefined),-24.9%
22,Nc1cc(C(=O)N2CCCC(C(=O)CCc3ccccc3)C2)ccn1 (centres undefined),49.3%
23,O=C(C1CCOC1)N1CCc2ncnc(NC3CCC3)c2CC1 (centres undefined),51.3%
24,Cn1nc(COc2cccnc2)c2c1CCN(c1ncccn1)C2,53%
25,Cc1nn(C)cc1C(=O)N1CCCC(c2nccn2CC2CCC2)C1 (centres undefined),14.1%
26,CC(=O)N1CCN(CC(N)=O)CC(COc2ccccc2)C1 (centres undefined),-17.7%
27,CSCC(=O)N1CCc2c(cnc(C)c2-c2noc(-c3cscn3)n2)C1,16.7%

row,Structure (SMILES),INHIBITION
1,CCC1=N[C@@]2(CC[C@@H]3CN(C(=O)NCc4cccc(F)c4)C[C@@H]32)C(=O)N1,39.2%
2,COCCOCC(=O)Nc1ccc(C)cc1Br,-5.51%
3,CN1CCCCC1(C)C(=O)N1CCC(c2ccccn2)CC1 (centres undefined),19.825%
4,c1cncc(CN2CCC(c3ccc4c(c3)OCO4)CC2)c1,6.4%
5,COc1ccc2nnc(CCC(=O)Nc3nc4c(s3)CCCC4)n2n1,-2.09%
6,CN(C)CCO[C@H]1CN(C(=O)c2cscn2)[C@@H]2COC[C@H]12,-16.1%
7,CC(=O)N1[C@H](Cn2cncn2)C[C@@H]2CN(Cc3ccncc3)CC[C@@H]21,55.9%
8,CC(C)N1CCC(CC(=O)NC(C(=O)O)c2cc(F)ccc2F)CC1 (centres undefined),52.1%
9,CCc1ccc(CNC(=O)N2CCN(Cc3cc(C)on3)CC2)s1,7.12%
10,Cc1nn(C)c2cnn(CC(=O)NCc3cccs3)c12,8.49%
11,CC(=O)N1CCC2(CC1)CNc1c(F)cccc12,29.5%
12,Cn1c(-c2ccc(F)cc2)cn2cc(C(=O)N3CCC(N)C3)nc2c1=O (centres undefined),24.4%
13,COCc1cccc(S(=O)(=O)NCc2cnn(C)c2C)c1,-25.8%
14,CCC(NC(=O)C1CCN(S(C)(=O)=O)CC1)c1ccc(OC)c(C)c1 (centres undefined),23.5%
15,Cc1ccc(C)c(CN2C[C@@H]3CC[C@H]2CN(C(=O)c2cccnc2)C3)c1,-70.7%
16,CC(CCN1CCOCC1)NC(=O)c1cccc(C(F)(F)F)c1F (centres undefined),35%
17,Cc1ccc(-n2nnc(C(=O)NCCS(N)(=O)=O)c2C2CC2)cc1,58.5%
18,CCO[C@@H]1CCN(C(=O)c2ccnnc2)[C@@H]1Cc1cnn(C)c1,69.5%
19,CN1CCN(C(=O)[C@@H]2C[C@@H]3CCN(c4cccc(F)c4)C[C@H]3O2)CC1,23.3%
20,Cc1cnc(CN(Cc2ccccc2)CC2CCOCC2)cn1,14.2%
21,O=C(c1cc2cc(F)ccc2[nH]1)N1CCCCC1Cn1cccn1 (centres undefined),-12.2%
22,CC(=O)N1C[C@H]2CCCN(Cc3ccc(C)o3)[C@H]2C1,-3.58%
23,Cc1cc(NC(=O)NC(C)(C)c2nc(C)c(C)s2)no1,29.1%
24,Cc1cc(NC(=O)CN(c2ccccc2)C(C)C)on1,13%
25,Cc1cccc(CCC(=O)N2CCOCC2c2c(C)n[nH]c2C)c1 (centres undefined),-2.53%
26,CC(C)CN1CCC(NC(=O)c2ccc(F)cc2F)CC1,31.1%
27,O=C(c1ccoc1)N1C[C@@H]2OCCN(c3ncccn3)[C@@H]2C1,-4.32%
